Measured values as given in PubChem BioAssay (EPA / NIEHS).
Records with an inconclusive call do not appear. Active and inactive are the calls of the source. The calls were made as follows, unless noted: active = hit-call score of the fitted dose curve at least 0.9, where 1 is the maximum; inconclusive = response in the unintended direction; inactive = score below 0.9.

Key:
TTR (gene 7276) = assay: CCTE_GLTED_hTTR_0.125uM: CCTE's human Transthyretin (hTTR) Inhibition Assay, with 0.125uM TTR, Great Lakes Toxicology and Ecology Division (GLTED) Lab (AID 2284431; active = hit-call score of the fitted dose curve at least 0.9, where 1 is the maximum; inactive = score below 0.9;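 also: hits lower the fluorescence signal relative to DMSO baseline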)
Method in brief: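 Activity is defined as decreased ANSA fluorescence (ex 380, em 475) from human transthyretin, 0.125uM, following 2-hour chemical exposure in a cell-free setup, with DMSO as baseline.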

[1] = target: Androgen receptor (Homo sapiens) (UniProt P10275); assay: ATG_AR_TRANS: Attagene TRANS-FACTORIAL HepG2 Assay for human Androgen Receptor (AR) (AID 2282973); details: HepG2 Attagene TRANS-FACTORIAL AR reporter transcription
Chain of Androgen receptor (Homo sapiens) (P10275 whole entry, looked up, the tested form may be a part): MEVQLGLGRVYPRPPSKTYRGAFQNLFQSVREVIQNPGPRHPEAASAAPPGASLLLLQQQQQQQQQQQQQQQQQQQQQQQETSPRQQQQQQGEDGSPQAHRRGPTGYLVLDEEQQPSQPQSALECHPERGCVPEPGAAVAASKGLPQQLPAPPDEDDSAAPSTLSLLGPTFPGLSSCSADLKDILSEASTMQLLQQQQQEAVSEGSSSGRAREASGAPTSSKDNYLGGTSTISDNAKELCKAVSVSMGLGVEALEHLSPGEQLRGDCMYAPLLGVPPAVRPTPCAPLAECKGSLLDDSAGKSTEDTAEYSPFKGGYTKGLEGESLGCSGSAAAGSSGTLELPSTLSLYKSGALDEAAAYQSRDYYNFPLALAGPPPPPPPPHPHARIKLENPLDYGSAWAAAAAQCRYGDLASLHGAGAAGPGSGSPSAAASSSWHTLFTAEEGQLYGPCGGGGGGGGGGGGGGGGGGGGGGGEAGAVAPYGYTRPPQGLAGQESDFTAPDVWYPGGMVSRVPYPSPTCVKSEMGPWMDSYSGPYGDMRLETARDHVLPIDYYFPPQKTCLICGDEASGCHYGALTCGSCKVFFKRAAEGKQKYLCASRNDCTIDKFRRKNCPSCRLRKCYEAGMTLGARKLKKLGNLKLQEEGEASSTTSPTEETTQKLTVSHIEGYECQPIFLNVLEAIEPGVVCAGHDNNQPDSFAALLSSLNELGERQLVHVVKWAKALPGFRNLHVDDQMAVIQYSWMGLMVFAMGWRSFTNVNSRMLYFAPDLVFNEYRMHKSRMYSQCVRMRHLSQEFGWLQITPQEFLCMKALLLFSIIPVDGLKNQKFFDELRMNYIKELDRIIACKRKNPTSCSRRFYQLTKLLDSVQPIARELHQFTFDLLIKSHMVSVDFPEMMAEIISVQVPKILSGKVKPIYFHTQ
Method in brief: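 Chimeric nuclear receptor–Gal4 activity was assessed in human HepG2 hepatocytes after 24 h chemical dosing. Induced reporter mRNA was detected via labelled RT-PCR fragments on capillary electrophoresis, and gain of signal was analysed against DMSO.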

rat CYP2B1, gene 24300 = assay: NVS_ADME_rCYP2B1: NovaScreen (NVS) CYP450-related Enzyme Activity (ADME) Assay for rat CYP2B1 (AID 2283117)
Method in brief: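 Recombinant rat CYP2B1 with fluorogenic substrate, read at 0.75 h. Primary screen in duplicate at 10 uM; compounds meeting threshold (e.g., 30% inhibition) re-run in concentration-response up to 20 uM. Fitted against acetonitrile control.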

[2] = target: human Fibroblast Growth Factor Receptor 1 (FGFR1), FGFR1 (gene 2260) (UniProt P11362); assay: NVS_ENZ_hFGFR1: NovaScreen (NVS) Enzymatic Assay for human Fibroblast Growth Factor Receptor 1 (FGFR1) (AID 2283159);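 as to AC50: hits lower the signal so potencies describe inhibitors of the kinase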
Chain of human Fibroblast Growth Factor Receptor 1 (FGFR1), FGFR1 (gene 2260) (P11362 whole entry, looked up): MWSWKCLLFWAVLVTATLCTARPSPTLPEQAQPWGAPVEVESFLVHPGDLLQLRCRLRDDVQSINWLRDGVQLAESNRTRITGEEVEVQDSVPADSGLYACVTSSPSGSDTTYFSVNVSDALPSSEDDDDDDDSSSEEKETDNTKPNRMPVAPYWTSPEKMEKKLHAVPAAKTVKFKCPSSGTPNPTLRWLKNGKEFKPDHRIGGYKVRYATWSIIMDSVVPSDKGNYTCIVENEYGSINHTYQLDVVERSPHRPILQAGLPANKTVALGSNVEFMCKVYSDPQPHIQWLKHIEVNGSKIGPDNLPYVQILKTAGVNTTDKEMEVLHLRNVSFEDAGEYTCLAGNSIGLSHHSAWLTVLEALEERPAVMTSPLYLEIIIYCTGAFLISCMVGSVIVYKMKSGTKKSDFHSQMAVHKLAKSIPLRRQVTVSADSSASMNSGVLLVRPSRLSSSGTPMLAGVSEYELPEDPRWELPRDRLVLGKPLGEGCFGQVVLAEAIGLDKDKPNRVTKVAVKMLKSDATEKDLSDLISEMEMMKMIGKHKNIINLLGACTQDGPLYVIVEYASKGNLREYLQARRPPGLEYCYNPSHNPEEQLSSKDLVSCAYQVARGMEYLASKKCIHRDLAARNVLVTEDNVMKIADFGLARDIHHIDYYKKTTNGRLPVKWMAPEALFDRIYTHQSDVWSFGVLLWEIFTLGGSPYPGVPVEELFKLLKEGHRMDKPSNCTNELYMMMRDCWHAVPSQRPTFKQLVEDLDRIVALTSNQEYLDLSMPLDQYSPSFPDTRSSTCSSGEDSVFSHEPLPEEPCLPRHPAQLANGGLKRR
Method in brief: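 Cell-free recombinant kinase with fluorescent substrate, product separated by electrophoretic mobility shift; read 1 hour after dosing, loss of signal relative to DMSO. Initial screen in duplicate at 25 uM, actives followed in concentration series.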

[3] = tested on: rat Monoamine Oxidase, MAO-A, Central (MAOAC), gene 29253; assay: NVS_ENZ_rMAOAC: NovaScreen (NVS) Enzymatic Assay for rat Monoamine Oxidase, MAO-A, Central (MAOAC) (AID 2283243);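 also: potency refers to inhibition seen as signal drop below DMSO baseline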
Method in brief: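 Inhibition of rat brain-derived MAO-A was read by scintillation counting after 1.5 h exposure. Compounds screened first at 25 uM in duplicate, then in dose series if active.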

[4] = target: Norway rat Vesicular Monoamine Transporter (VMAT2), neurotransmitter transporter, Slc18a2 (gene 25549) (UniProt Q01827); assay: NVS_TR_rVMAT2: NovaScreen (NVS) Transporter Assay for Norway rat Vesicular Monoamine Transporter (VMAT2), neurotransmitter transporter (AID 2283376);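 also: actives lower the bound radioligand signal below the DMSO level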
Chain of Norway rat Vesicular Monoamine Transporter (VMAT2), neurotransmitter transporter, Slc18a2 (gene 25549) (Q01827 whole entry, looked up): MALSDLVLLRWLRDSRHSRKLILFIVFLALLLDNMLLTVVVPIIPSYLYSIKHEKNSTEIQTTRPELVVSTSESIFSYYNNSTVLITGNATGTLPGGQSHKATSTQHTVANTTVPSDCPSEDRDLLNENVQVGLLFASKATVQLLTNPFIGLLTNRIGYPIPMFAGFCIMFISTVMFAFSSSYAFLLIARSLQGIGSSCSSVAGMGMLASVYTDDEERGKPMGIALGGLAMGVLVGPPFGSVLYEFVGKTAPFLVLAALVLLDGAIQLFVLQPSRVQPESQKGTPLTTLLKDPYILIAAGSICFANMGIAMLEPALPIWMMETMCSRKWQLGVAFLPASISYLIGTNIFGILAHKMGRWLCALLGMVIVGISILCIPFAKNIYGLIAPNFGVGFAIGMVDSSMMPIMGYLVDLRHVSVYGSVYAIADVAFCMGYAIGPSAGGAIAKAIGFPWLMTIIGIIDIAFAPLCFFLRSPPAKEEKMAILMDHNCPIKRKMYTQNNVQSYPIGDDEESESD
Method in brief: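 Radioligand displacement binding on rat forebrain tissue preparation, filter-based scintillation read-out 1 hour after dosing. Primary screen in duplicate at 25 uM, then concentration series for actives; loss of signal versus DMSO.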

[5] = target: human CYP4F12, CYP4F12 (gene 66002) (UniProt Q9HCS2); assay: NVS_ADME_hCYP4F12: NovaScreen (NVS) CYP450-related Enzyme Activity (ADME) Assay for human CYP4F12 (AID 2283111)
Method in brief: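 Cell-free fluorescence assay of recombinant human CYP4F12 activity on a specific substrate, read 0.5 h after dosing. Primary screen in duplicate at 10 uM, then concentration series for actives; loss of signal fitted against acetonitrile negative control.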

[6] = target: human Acetylcholinesterase (AChE), ACHE (gene 43) (UniProt P22303); assay: NVS_ENZ_hAChE: NovaScreen (NVS) Enzymatic Assay for human Acetylcholinesterase (AChE) (AID 2283129)
Chain of human Acetylcholinesterase (AChE), ACHE (gene 43) (P22303 whole entry, looked up): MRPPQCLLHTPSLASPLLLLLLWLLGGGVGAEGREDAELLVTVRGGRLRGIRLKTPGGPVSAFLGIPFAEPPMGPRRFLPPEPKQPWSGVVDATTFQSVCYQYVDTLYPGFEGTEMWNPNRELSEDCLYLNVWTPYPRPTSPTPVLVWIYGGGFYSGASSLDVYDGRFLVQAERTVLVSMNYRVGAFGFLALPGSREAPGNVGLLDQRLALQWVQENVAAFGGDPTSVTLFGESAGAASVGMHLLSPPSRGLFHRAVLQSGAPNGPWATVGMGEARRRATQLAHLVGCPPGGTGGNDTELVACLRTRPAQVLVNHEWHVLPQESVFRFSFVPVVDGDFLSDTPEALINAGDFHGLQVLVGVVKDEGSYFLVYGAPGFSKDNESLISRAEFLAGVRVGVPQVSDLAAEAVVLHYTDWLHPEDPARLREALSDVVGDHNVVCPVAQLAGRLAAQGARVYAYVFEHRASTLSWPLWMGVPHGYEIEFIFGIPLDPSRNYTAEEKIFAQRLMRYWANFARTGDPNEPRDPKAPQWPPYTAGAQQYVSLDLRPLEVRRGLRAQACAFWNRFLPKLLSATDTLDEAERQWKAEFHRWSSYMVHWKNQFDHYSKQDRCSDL
Method in brief: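 Cell-free colorimetric enzyme-activity assay; compounds read 0.33 hour after dosing, loss of signal vs DMSO baseline. Primary screen in duplicate at 25 uM single concentration, with active compounds retested in concentration series.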

[7] = target: human Caspase 2 (CASP2), CASP2 (gene 835) (UniProt P42575); assay: NVS_ENZ_hCASP2: NovaScreen (NVS) Enzymatic Assay for human Caspase 2 (CASP2) (AID 2283135)
Chain of human Caspase 2 (CASP2), CASP2 (gene 835) (P42575 whole entry, looked up): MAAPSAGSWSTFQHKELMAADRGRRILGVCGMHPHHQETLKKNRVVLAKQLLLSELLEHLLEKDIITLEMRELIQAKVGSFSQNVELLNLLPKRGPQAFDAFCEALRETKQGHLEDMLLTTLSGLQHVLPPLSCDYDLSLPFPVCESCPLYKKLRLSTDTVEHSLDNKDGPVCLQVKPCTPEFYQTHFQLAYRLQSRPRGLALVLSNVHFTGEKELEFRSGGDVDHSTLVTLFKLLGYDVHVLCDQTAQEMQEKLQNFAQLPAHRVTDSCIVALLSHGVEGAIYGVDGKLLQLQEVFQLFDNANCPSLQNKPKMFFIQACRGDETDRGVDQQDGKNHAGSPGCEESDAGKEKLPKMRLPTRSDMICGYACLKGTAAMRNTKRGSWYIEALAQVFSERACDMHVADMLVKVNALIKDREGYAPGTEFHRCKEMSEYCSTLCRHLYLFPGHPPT
Method in brief: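 E. coli-expressed enzyme in a cell-free protease assay, fluorescence read 1 h after dosing. Compounds at 25 uM in duplicate, with concentration-response up to 50 uM for hits; loss of signal against DMSO baseline.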

[8] = target: Protein deacetylase HDAC6 (Homo sapiens) (UniProt Q9UBN7); assay: NVS_ENZ_hHDAC6: NovaScreen (NVS) Enzymatic Assay for human Histone Deacetylase 6 (HDAC6) (AID 2283164)
Method in brief: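 Recombinant human HDAC6 with fluorescent substrate, 1 h; product separated from substrate by electrophoretic mobility shift. Primary screen in duplicate at 25 uM; actives retested singly in concentration-response up to 50 uM, fitted relative to DMSO.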

[9] = target: human Aurora Kinase A - serine/threonine-protein Kinase 6 (AurA), AURKA (gene 6790) (UniProt O14965); assay: NVS_ENZ_hAurA: NovaScreen (NVS) Enzymatic Assay for human Aurora Kinase A - serine/threonine-protein Kinase 6 (AurA) (AID 2283142)
Method in brief: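 Cell-free enzymatic assay with human Aurora A, 1 hour after dosing. Fluorescent substrate turnover detected after electrophoretic mobility shift separation of substrate and product. Screened at 25 uM, actives retested in concentration-response up to 50 uM.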

[10] = target: human Epidermal Growth Factor Receptor (EGFR), EGFR (gene 1956) (UniProt P00533); assay: NVS_ENZ_hEGFR: NovaScreen (NVS) Enzymatic Assay for human Epidermal Growth Factor Receptor (EGFR) (AID 2283151)
Method in brief: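 Cell-free kinase assay, fluorescence plus electrophoretic mobility shift separating substrate and product, read 1 hour after dosing; loss of signal vs DMSO. Duplicate screen at 25 uM, then concentration-response to 50 uM.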

[11] = target: human Ephrin type-B Receptor 2 (EphB2), EPHB2 (gene 2048) (UniProt P29323); assay: NVS_ENZ_hEphB2: NovaScreen (NVS) Enzymatic Assay for human Ephrin type-B Receptor 2 (EphB2) (AID 2283156)
Method in brief: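 Recombinant kinase with fluorescent substrate, product separated by electrophoretic mobility shift, read 1 h after dosing. Duplicate 25 uM screen, then singleton concentration-response to 50 uM max; loss of signal versus DMSO.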

[12] = target: human NIMA (Never In Mitosis Gene A)-Related Kinase 2 (NEK2), NEK2 (gene 4751) (UniProt P51955); assay: NVS_ENZ_hNEK2: NovaScreen (NVS) Enzymatic Assay for human NIMA (Never In Mitosis Gene A)-Related Kinase 2 (NEK2) (AID 2283188)
Method in brief: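 Cell-free NEK2 enzyme activity after 1 h exposure, read by fluorescence with electrophoretic mobility shift separating substrate and product. Primary screen in duplicate at 25 uM; actives then run as concentration series. Loss of signal versus DMSO scored.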

[13] = target: human p21 Activated Kinase 4 (PAK4), PAK4 (gene 10298) (UniProt O96013); assay: NVS_ENZ_hPAK4: NovaScreen (NVS) Enzymatic Assay for human p21 Activated Kinase 4 (PAK4) (AID 2283189)
Method in brief: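 Cell-free recombinant human PAK4 activity assay; fluorescent substrate and product separated by electrophoretic mobility shift, read 1 h after dosing. Initially tested in duplicate at 25 uM, relative to DMSO baseline.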

[14] = target: human Protein Tyrosine Phosphatase Non-receptor Type 2 (PTPN2), PTPN2 (gene 5771) (UniProt P17706); assay: NVS_ENZ_hPTPN2: NovaScreen (NVS) Enzymatic Assay for human Protein Tyrosine Phosphatase Non-receptor Type 2 (PTPN2) (AID 2283207)
Method in brief: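 Cell-free recombinant enzyme with fluorescent substrate, product separated by electrophoretic mobility shift; read 1 h after dosing. Primary screen single concentration (25 uM) in duplicate; actives followed in concentration series; loss of signal versus DMSO.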

[15] = target: rat Monoamine Oxidase, MAO-B, Peripheral (MAOBP), Maob (gene 25750) (UniProt P19643); assay: NVS_ENZ_rMAOBP: NovaScreen (NVS) Enzymatic Assay for rat Monoamine Oxidase, MAO-B, Peripheral (MAOBP) (AID 2283242)
[16] = target: human Neonicotinoid receptor (NNR), CHRNA2 (gene 1135) (UniProt Q15822); assay: NVS_LGIC_hNNR_NBungSens: NovaScreen (NVS) Ligand-Gated Ion Channel Assay for human Neonicotinoid receptor (NNR) (AID 2283313)
Chain of human Neonicotinoid receptor (NNR), CHRNA2 (gene 1135) (Q15822 whole entry, looked up): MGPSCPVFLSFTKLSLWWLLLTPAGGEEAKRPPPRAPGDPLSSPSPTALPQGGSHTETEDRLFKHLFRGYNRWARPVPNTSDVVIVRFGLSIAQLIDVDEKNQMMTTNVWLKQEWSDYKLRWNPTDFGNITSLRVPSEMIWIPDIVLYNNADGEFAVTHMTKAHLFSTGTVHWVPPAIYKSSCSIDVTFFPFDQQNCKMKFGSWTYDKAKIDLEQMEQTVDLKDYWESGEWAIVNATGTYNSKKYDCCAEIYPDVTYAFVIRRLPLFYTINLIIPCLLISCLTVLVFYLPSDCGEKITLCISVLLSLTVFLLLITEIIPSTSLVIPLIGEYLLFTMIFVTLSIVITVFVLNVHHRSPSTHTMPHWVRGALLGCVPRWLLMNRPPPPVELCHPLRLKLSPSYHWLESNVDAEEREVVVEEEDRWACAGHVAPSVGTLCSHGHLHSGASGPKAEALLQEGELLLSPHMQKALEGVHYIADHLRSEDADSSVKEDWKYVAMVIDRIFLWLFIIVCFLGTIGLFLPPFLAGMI
Method in brief: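 Radioligand displacement on human neuroblastoma membranes, 2 h, filter-based scintillation counting. Primary screen in duplicate at 25 uM; chemicals passing threshold (e.g. 30% inhibition) run singleton concentration-response to 50 uM; loss of binding fitted versus DMSO.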

[17] = target: rat CYP2C12, Cyp2c12 (gene 25011) (UniProt P11510); assay: NVS_ADME_rCYP2C12: NovaScreen (NVS) CYP450-related Enzyme Activity (ADME) Assay for rat CYP2C12 (AID 2283119)
Chain of rat CYP2C12, Cyp2c12 (gene 25011) (P11510 whole entry, looked up): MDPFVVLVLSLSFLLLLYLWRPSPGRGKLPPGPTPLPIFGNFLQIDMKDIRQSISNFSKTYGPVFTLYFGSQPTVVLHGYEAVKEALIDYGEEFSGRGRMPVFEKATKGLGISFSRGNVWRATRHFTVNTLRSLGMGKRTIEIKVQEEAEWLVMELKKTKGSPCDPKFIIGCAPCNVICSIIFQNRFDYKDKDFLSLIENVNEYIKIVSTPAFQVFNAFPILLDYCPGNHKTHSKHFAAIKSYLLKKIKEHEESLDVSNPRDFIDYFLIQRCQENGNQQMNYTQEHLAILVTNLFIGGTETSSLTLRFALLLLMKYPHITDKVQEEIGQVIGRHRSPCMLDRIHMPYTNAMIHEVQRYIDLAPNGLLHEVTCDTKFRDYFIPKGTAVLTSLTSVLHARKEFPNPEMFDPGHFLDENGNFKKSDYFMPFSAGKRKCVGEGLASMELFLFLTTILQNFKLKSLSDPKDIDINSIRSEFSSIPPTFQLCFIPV
Method in brief: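 Cell-free recombinant rat CYP2C12 activity read by fluorescence 0.5 h after dosing; loss of signal versus acetonitrile control. Primary screen in duplicate at 10 uM; actives then run in concentration-response format.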

[18] = target: rat CYP2D1, Cyp2d1 (gene 266684) (UniProt P10633); assay: NVS_ADME_rCYP2D1: NovaScreen (NVS) CYP450-related Enzyme Activity (ADME) Assay for rat CYP2D1 (AID 2283122)
Chain of rat CYP2D1, Cyp2d1 (gene 266684) (P10633 whole entry, looked up): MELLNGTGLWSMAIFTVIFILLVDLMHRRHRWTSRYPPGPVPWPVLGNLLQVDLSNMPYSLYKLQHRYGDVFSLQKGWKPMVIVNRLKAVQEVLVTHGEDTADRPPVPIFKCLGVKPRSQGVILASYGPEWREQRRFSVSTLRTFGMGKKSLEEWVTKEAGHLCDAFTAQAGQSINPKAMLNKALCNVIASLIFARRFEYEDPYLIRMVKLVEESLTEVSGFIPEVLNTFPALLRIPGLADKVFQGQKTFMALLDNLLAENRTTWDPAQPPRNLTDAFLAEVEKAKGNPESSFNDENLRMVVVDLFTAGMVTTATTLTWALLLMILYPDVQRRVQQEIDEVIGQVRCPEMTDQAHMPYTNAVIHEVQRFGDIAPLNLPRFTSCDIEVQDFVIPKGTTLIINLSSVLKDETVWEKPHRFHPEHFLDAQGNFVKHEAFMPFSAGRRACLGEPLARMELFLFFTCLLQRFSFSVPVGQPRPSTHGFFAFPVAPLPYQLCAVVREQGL
Method in brief: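 Cell-free fluorescence enzyme-activity assay on extracted rat CYP2D1 protein, read 0.75 h after dosing. Primary screen in duplicate at 10 uM; qualifying chemicals then run in concentration-response to 20 uM max, loss-of-signal versus acetonitrile baseline.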

`Nc1cc(Cl)cc(Cl)c1` was tested. Which AC50 (TTR (gene 7276)) did it give?
The AC50 was 6.93 µM (active).

How did the outcome [1] turn out when `CC(CC(C)(C)C)CC(C)(C)CC(C)(C)C` (stereo unspecified) was run?
The outcome was “inactive”.

For `Cc1ccc(-c2cc(C(F)(F)F)nn2-c2ccc(S(N)(=O)=O)cc2)cc1`, which outcome [1] is on record?
Its outcome is “inactive”.

What does the source list for `NC(=NCCCCCCN=C(N)/N=C(\N)Nc1ccc(Cl)cc1)/N=C(\N)Nc1ccc(Cl)cc1`?
outcome [1]: inactive; AC50 (rat CYP2B1, gene 24300): 5.93 µM (active); AC50 [2]: 11.8 µM (active); AC50 [3]: 20.5 µM (active); outcome [4]: inactive

Which outcome [1] does the source give for `C=COC(=O)C(C)(C)CCCCCC` here?
Its outcome is “inactive”.

`O=C(Cl)C(F)(F)C(F)(F)C(F)(F)C(=O)Cl` was tested. Which outcome [1] did it give?
The outcome was “inactive”.

`Cc1ccc(S(=O)(=O)Oc2ccc(N=Nc3ccc(-c4ccc(N=Nc5c(O)ccc6cc(S(=O)(=O)O)cc(S(=O)(=O)O)c56)c(C)c4)cc3C)cc2)cc1` was tested. Which outcome [1] did it give?
The outcome was “inactive”.

Which outcome [1] does the source give for `CSc1ccc(Oc2ccc(S(N)(=O)=O)cc2CN(C)C)cc1C` here?
The outcome was “inactive”.

And the AC50 [5]?
Its AC50 is 8.72 µM (active).

What about the outcome [6] of the same molecule?
The outcome was “inactive”.

And the outcome [7]?
Its outcome is “inactive”.

And the outcome [2]?
The outcome was “inactive”.

What about the outcome [8] of the same molecule?
Its outcome is “inactive”.

For `O=CC(F)(F)C(F)(F)C(F)(F)C(F)F`, which outcome [1] is on record?
Its outcome is “inactive”.

How did the outcome [1] turn out when `CC(=O)CC(C)(C)O` was run?
The outcome was “inactive”.

How did the outcome [1] turn out when `C=C(C)[C@H]1CC=C(C)C(=O)C1` was run?
The outcome was “inactive”.

Which outcome [1] does the source give for `COc1cc(C(=O)NC2CCN(C)CC2)ccc1Nc1ncc2c(n1)N(C1CCCC1)CC(F)(F)C(=O)N2C` here?
Its outcome is “inactive”.

What about the AC50 [6] of the same molecule?
The AC50 was 23.4 µM (active).

And the outcome [9]?
The outcome was “inactive”.

What about the AC50 [10] of the same molecule?
Its AC50 is 12.2 µM (active).

What about the outcome [11] of the same molecule?
The outcome was “inactive”.

And the outcome [12]?
Its outcome is “inactive”.

What about the outcome [13] of the same molecule?
The outcome was “inactive”.

What about the AC50 [14] of the same molecule?
The AC50 was 6.13 µM (active).

What about the outcome [15] of the same molecule?
The outcome was “inactive”.

And the outcome [16]?
The outcome was “inactive”.

And the AC50 [4]?
The AC50 was 3.01 µM (active).

For `CC(CO)c1ccccc1` (stereo unspecified), which outcome [1] is on record?
The outcome was “inactive”.

Which outcome [1] does the source give for `COCC1CCC(CO)CC1` (stereo unspecified) here?
The outcome was “inactive”.

With `CCCCOCCOCCOCc1cc2c(cc1CCC)OCO2` as the molecule, how does the outcome [1] read?
Its outcome is “inactive”.

And the outcome [17]?
The outcome was “inactive”.

And the AC50 [18]?
The AC50 was 5.69 µM (active).

For `CCc1ccc(C)nc1`, which outcome [1] is on record?
Its outcome is “inactive”.

`C=CC(=C)CCCC(C)(C)OC(C)=O` was tested. Which outcome [1] did it give?
Its outcome is “inactive”.

With `CCCC(=O)OCC(COC(=O)CCC)OC(=O)CCC` as the molecule, how does the outcome [1] read?
The outcome was “inactive”.

`O=S(=O)(O)CCC(F)(F)C(F)(F)C(F)(F)C(F)(F)F` was tested. Which outcome [1] did it give?
The outcome was “inactive”.

For `FC(F)(F)C(F)(F)C(F)(F)C(F)(F)C(F)(F)C(F)(F)C(F)(F)I`, which outcome [1] is on record?
Its outcome is “inactive”.
